Data taken from PubChem BioAssay.
Some of the results follow. Activity calls are given as the source filed them.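 How the source made its calls: active means mean inhibition across four replicates of at least 40 percent at the single tested concentration; inactive means the rest.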

Assay: HIF-2a reporter inhibitor retest, confirmation, luminescence, 786-0 RCC cells (AID 651580)
Conditions: HIF-2a luciferase reporter luminescence, overnight, at 18.8 µM, active compounds read high

| Structure (SMILES) | inhibition |
| --- | --- |
| COc1ccc(-c2oc3ncnc(NCCCO)c3c2-c2ccc(OC)cc2)cc1 | 37.9% (inactive) |
| COCC(C)n1c(C)cc(C(=O)COc2ccc(C)nc2[N+](=O)[O-])c1C (stereo not given) | 55% (active) |
| CCN(CC)CCCC(C)n1c2nc(=O)[nH]c(=O)c-2nc2cc(Cl)ccc21 (stereo not given) | 97.9% (active) |
| Cc1cc(-c2n[nH]c(=S)n2/N=C/C(Br)=C/c2ccccc2)n[nH]1 | 22.8% (inactive) |
| O=S(=O)([N-]c1nc2ccccc2nc1-[n+]1ccc(Cc2ccccc2)cc1)c1ccc(Br)s1 | -48.2% (inactive) |
| Cc1cccc(C(=O)Nc2ccc(CC(=O)O)cc2)c1 | 53% (active) |
| Cc1cc(Cl)c(S(=O)(=O)Nc2ccc3c(c2)OCCO3)cc1OCC(N)=O | 46.5% (active) |
| COC(=O)CCNc1ccc2c(c1)OCCO2 | 50.7% (active) |
| CCN1CCC(O)(/C=C/c2ccc(C)cc2)C(C(=O)/C=C/c2ccc(C)cc2)C1 (stereo not given) | 5.88% (inactive) |
| COC(=O)c1c(NC(=O)CCCC(=O)O)sc2c1CCCCC2 | 41.2% (active) |
| O=C(Nc1ccccc1)c1nnsc1S(=O)(=O)c1ccc(Cl)cc1 | 47.1% (active) |
| Cc1nnnn1/C(=C\c1ccccc1)C(=O)OCC(=O)N1CC2(C)CC1CC(C)(C)C2 (stereo not given) | 62% (active) |
| Cc1ccc(-c2noc(CNC(=O)c3ccoc3C)n2)cc1 | 0.91% (inactive) |
| CCC(C)(C)c1ccc(Oc2ccc(NC(=O)COC(=O)C3=COCCO3)cc2)cc1 | 97.8% (active) |
| O=C(CN1CCN(C2CCS(=O)(=O)C2)CC1)N1N=C(c2ccc(Cl)cc2)CC1c1ccco1 (stereo not given) | -11% (inactive) |
